# Compound activity: PubChem, The Scripps Research Institute Molecular Screening Center
# hcDAF-12 act: H. contortus DAF-12 nuclear receptor activators, primary screen, cell-based, luminescence, HEK293, lit1-tk-luc reporter | actives 1.4% (n = 370,000) | activation, % at 6.8 µM | HEK293 hcDAF-12 lit1-tk-luc reporter; 0% DMSO, 100% Δ7-dafachronic acid | AID 652067, 2013;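 active means activation above the mean of all tested compounds plus 3 SD, cut at about 5.5% in these data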;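 further: 100% = response to 3 µM Δ7-dafachronic acid high control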
# ssDAF12 agonist: S. stercoralis DAF-12 nuclear receptor activators, primary screen, cell-based, luminescence, HEK293, GRIP1 co-expression, lit1-tk-luc; HEK293 ssDAF-12/GRIP1 lit1-tk-luc reporter; % of 3 µM dafachronic acid response; activation, % at 6.8 µM; actives 1% (n = 370,000); AID 652126, 2013;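 active means activation above the mean over all tested compounds plus 3 SD, cut at about 0.9% in these data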;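 further: 0% = DMSO-only wells and 100% = 3 µM delta7-dafachronic acid wells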
# DAX1 inh-1: DAX1 (NR0B1) inhibitors on StAR promoter, primary screen, cell-based, luminescence, SF-1 (NR5A1), full-length DAX-1; AID 652010, 2013; HEK293T StAR-luciferase reporter, SF-1/DAX-1 repression relief; inhibition, % at 6.8 µM; actives 1.1% (n = 370,000);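 active means inhibition above the mean over all tested compounds plus 3 SD, cut at about 3.6% in these data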;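 further: 0% = DAX-1 cells with DMSO and 100% = cells lacking DAX-1 with DMSO; higher inhibition means more luminescence from relief of DAX-1 repression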
# DAX1 inh-2: DAX1 (NR0B1) inhibitors, primary screen, cell-based, HEK293, Gal4-DAX1, luciferase luminescence | inhibition, % at 6.75 µM | HEK293 Gal4-DAX1 luciferase reporter | AID 504766, 2011 | actives 0.99% (n = 340,000);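 active means inhibition above the mean over all tested compounds plus 3 SD, cut at about 4.2% in these data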;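 further: 0% = DAX1-transfected cells with DMSO and 100% = empty-vector control cells with DMSO; inhibition shows as a rise in luminescence from relieved DAX1 repression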
# hgDAF12 agonist: H. glycines DAF-12 receptor agonists, primary screen, cell-based, luminescence, HEK293, GAL4 fusion, UAS-luciferase; actives 1.8% (n = 370,000); activation, % at 6.8 µM; HEK293 GAL4-hgDAF12 UAS-luciferase reporter, agonist luminescence; normalized to butyrate control; Nuclear hormone receptor DAF-12 (Heterodera glycines), GAL4 fusion;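 active means activation above a cutoff set at the mean of all screened compounds plus 3 SD, cut at about 10% in these data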;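 further: 0% = DMSO wells and 100% = sodium butyrate wells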
# AHR activator: AHR activators, primary screen, cell-based, luminescence, luciferase reporter, human | AHR-responsive luciferase reporter cells | activation, % at 5 µM | Aryl hydrocarbon receptor (Homo sapiens), P35869 | actives 2.5% (n = 320,000); in the data active means activation above about 47%;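 further: 0% = vehicle wells and 100% = reference agonist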
# Target sequence (P35869 whole entry, looked up): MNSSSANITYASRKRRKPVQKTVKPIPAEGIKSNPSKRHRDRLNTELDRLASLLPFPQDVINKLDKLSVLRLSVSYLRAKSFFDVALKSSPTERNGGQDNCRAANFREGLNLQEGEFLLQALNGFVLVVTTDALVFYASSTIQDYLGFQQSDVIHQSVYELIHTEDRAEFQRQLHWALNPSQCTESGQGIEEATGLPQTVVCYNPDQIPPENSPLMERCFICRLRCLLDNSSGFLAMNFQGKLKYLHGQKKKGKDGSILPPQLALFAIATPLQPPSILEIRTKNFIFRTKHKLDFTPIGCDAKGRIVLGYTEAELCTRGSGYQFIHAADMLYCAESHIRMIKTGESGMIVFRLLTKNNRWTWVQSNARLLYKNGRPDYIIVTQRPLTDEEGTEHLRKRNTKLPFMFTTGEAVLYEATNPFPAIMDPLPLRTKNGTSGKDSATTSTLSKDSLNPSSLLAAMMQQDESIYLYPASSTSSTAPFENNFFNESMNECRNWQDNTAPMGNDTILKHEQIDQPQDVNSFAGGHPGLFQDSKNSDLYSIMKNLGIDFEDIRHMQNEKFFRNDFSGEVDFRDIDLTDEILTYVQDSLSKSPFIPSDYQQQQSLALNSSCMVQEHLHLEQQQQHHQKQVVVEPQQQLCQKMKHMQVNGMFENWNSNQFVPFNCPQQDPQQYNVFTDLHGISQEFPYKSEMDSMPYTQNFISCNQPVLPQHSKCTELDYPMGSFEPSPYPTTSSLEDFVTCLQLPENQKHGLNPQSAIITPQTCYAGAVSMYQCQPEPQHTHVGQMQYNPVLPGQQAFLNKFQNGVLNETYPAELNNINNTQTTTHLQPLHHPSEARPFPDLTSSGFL
# DAX1 inh confirm: DAX1 (NR0B1) inhibitors relieving SF-1 repression, confirmation, cell-based, luminescence, HEK293T, full-length DAX-1, SF-1 activated StAR promoter; shares compounds with DAX1 inh-1; HEK293T StAR-promoter luciferase reporter, SF-1/DAX-1 repression; inhibition, % at 6.8 µM; actives 87% (n = 2,400);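 active means inhibition above the average of every tested compound plus 3 SD, cut at about 3.8% in these data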;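 further: 0% = DAX-1 cells with DMSO and 100% = no DAX-1 control cells with DMSO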
# SF1 AF2mut Luc: StAR reporter signal changes without DAX1, counter-screen for DAX1 inhibitor project, cell-based, luminescence, AF-2 mutant SF-1, transactivation | shares compounds with DAX1 inh-1 | HEK293 StAR-luciferase, SF-1 AF2 mutant | inhibition, % at 6.8 µM | actives 78% (n = 2,400) | AID 652136, 2013;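 active means inhibition above the mean of all tested compounds plus 3 SD, cut at about 3% in these data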;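 further: 0% = DAX-1 transfected cells with DMSO and 100% = cells without DAX-1 with DMSO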
# Active calls of the source: *; . = no result given. An excerpt weighted towards active compounds, which were near 5.7% of everything screened.
SMILES,hcDAF-12 act,ssDAF12 agonist,DAX1 inh-1,DAX1 inh-2,hgDAF12 agonist,AHR activator,DAX1 inh confirm,SF1 AF2mut Luc
CCOC(=O)[C@]12CCCC=C1N(Cc1ccco1)C(=O)[C@H](CC(=O)NCc1ccccc1)C2,1,-1,4.7*,.,3,.,1,3
O=C(COc1ccccc1)Nc1cccc(-c2ccc(N3CCOCC3)nn2)c1,3,0,7.9*,0,13*,-1,5.3*,2
Cc1ccc(NC(=O)c2sccc2C)nc1,5,1,9.7*,2,11*,12,9.2*,7.2*
Cc1ccc(NC(=O)c2ccc(-c3cc(Cl)ccc3Cl)o2)c(C)c1,0,0,5.9*,.,0,.,3,1
Nc1cc(C(=O)OCC(=O)NCC2CCCO2)ccc1Cl (centres undefined),2,0,0,1,4,2,.,.
Cc1ccc(OCc2csc(N)n2)cc1,1,-1,5.1*,1,7,8,3,2
O=C(Nc1cccc2ccccc12)c1cccc([N+](=O)[O-])c1,-1,-1,0,0,1,34,.,.
CCN(CC)S(=O)(=O)c1ccc(C(=O)NCC2(N3CCOCC3)CCCCC2)cc1,0,-1,4.6*,0,0,0,3,2
Clc1ccc(/C=N\Nc2ccccc2)cc1,2,-1,1,0,-2,14,.,.
CCOc1ccc(C(=O)NCC(=O)NNC(=O)c2cc(C)oc2C)cc1OCC,3,-1,3,0,-1,2,.,.
Cc1ccc(NC(=O)CCC(=O)c2cccs2)c(Br)c1,3,0,8.0*,2,7,-1,7.6*,5.5*
COc1cccc(-c2csc(NC(=O)C3CC3)n2)c1,5,-1,5.2*,2,12*,2,7.0*,5.8*
O=C(Nc1ccncc1)Nc1ccc(F)c(Cl)c1,-2,-1,-1,4,3,11,.,.
O=C(Nc1nc(-c2ccc3c(c2)OCCO3)cs1)C1CCCC1,5,-1,4.7*,5.8*,8,34,12*,3.9*
CCN(CC)S(=O)(=O)c1ccc(NC(=O)CCN2C(=O)C3CC=CCC3C2=O)cc1 (centres undefined),-1,-1,5.2*,1,2,0,1,1
CCOC(=O)Cc1c(C)c2c(C)[nH]nc2oc1=O,-1,-1,5.4*,-1,2,0,-1,0
CN1C(=S)SC2CS(=O)(=O)CC21C (centres undefined),0,0,0,2,-1,3,.,.
Cc1ccc(N(C(=O)c2csnn2)C(C(=O)NC(C)(C)C)c2ccncc2)cc1 (centres undefined),3,-1,1,-1,0,4,.,.
COc1ccc(C(=O)/C=C/c2ccc(OC)c(O)c2)c(F)c1,-1,-2,-1,-2,-1,-2,.,.
CC(=O)c1ccc(NC(=O)c2cnn3ccccc23)cc1,4,-1,5.8*,-3,5,2,5.3*,2
Cc1ccc(NC(=O)C2CCN(C(=O)OC(C)(C)C)CC2)cc1S(=O)(=O)N1CCCCC1,-3,-2,-2,-2,-2,-1,.,.
Cc1sc2nc(C(C)C)nc(SCC(=O)NCc3ccco3)c2c1C,-2,-2,0,-1,-4,1,.,.
CC(=O)N1CCc2c(sc(NC(=O)C3CCCN3S(=O)(=O)c3cccs3)c2C#N)C1 (centres undefined),-2,-1,-2,0,-2,-4,.,.
Cc1ccc(NC(=O)N2CCC(NC(=O)c3cccc(F)c3)CC2)cc1,-2,-1,0,0,-4,-2,.,.
OCCC1CN(Cc2cccn2-c2ncccn2)CCN1C1CCCC1 (centres undefined),1,-1,1,2,-5,-1,.,.
SMILES,hcDAF-12 act,ssDAF12 agonist,DAX1 inh-1,DAX1 inh-2,hgDAF12 agonist,AHR activator,DAX1 inh confirm,SF1 AF2mut Luc
CC1CSc2ccccc2NC1=S (centres undefined),1,-1,-1,-1,-1,1,.,.
COc1cc2cc(CN(C(=O)NC3CCCCC3)C3CCCC3)c(=O)[nH]c2cc1OC,0,-1,0,0,-3,1,.,.
O=c1cc(-c2ccc(O)c(O)c2)oc2ccc3ccccc3c12,3,0,8.4*,-4,10*,.,1,-5
O=C(c1cc([N+](=O)[O-])ccc1N1CCOCC1)N1CCN(c2ccccc2)CC1,1,1,14*,1,-4,3,17*,-6
O=C(Cn1ncc2c(=O)oc3ccccc3c21)N1CCC(N2CCCCC2)CC1,-1,-1,0,1,-2,0,.,.
CCn1c(Cc2ccccc2)nnc1SCC(=O)Nc1ccc2c(c1)OCO2,-1,-1,-1,-1,1,12,.,.
N#Cc1ccc2sn(-c3ccccc3)c(=O)c2c1,3,0,7.9*,3,11*,.,5.1*,3.5*
COc1ccc(-c2oc3cc(O)c(OC)c(O)c3c(=O)c2OC)cc1O,2,1,7.9*,-1,-3,.,16*,-9
CC(=O)c1c(C)[nH]c(C(=O)CSc2nnc(-c3cccs3)n2Cc2ccccc2)c1C,-1,-2,-1,-2,-3,7,.,.
O=C(Nc1cccc([N+](=O)[O-])c1)NC1CCCCCCC1,4,-1,5.5*,1,5,.,4.6*,4.3*
